SMILES strings stand for the structures. This is part of a sample that, as a whole, favours compounds with a hit. Of some 79,000 tested, about 15% had one in any assay. A number with no mark means an inactive call. Cut-off read from the data, not from the text of the source: active = growth inhibition above about 70%; inactive = the rest.

This assay can be described thus: NCI Yeast Anticancer Drug Screen. Data for the rad50 strain (AID 155).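 Note: 0% = growth of vehicle-only cultures of the same strain.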 The conditions noted are these: S. cerevisiae rad50 strain growth inhibition; at 50.0 µM; hits give high values. The gist of the method:
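Growth of the mutant yeast was measured after compound exposure and referenced to vehicle-treated cultures.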
Consider `COC(=O)CCc1cc(=O)oc2ccc3cc(CC(=O)OC)oc3c12`, for which the growth inhibition is 5.75%. Consider `CCCCOC(=O)c1ccc(O)cc1.[Zn+2]`, for which the growth inhibition is -31.1%. Take `CC(=O)C1=C(O)C2(O)C(=O)c3c(c(C)c4ccc(C)c(O)c4c3O)CC2C(N)C1=O` (centres undefined): the growth inhibition is 9.85%. As for `O=C1CCCCC1CN1CCOCC1` (centres undefined), the growth inhibition was -37.5%. For the compound `Cc1ccc(/C=C(/C#N)C(N)=O)cc1`, the growth inhibition is 11.2%.

`O=C(CNc1ccc(Cl)cc1Cl)NC1C=Cc2ccc(S(=O)(=O)Nc3ccc(Cl)cc3Cl)cc2C1=O` (centres undefined): the growth inhibition is 34.5%.

Regarding `CC1(C)C(CC(=O)O)CC1C(=O)O` (centres undefined), the growth inhibition was 10.4%.

Turning to `CC(O)CNC(=O)C(C)O` (centres undefined), the growth inhibition is 11.8%.

Consider `CC1(C)[C@@H]2C[C@H]1[C@@H](Cc1cccc(C[C@H]3c4cc(-c5ccccn5)ncc4[C@H]4C[C@@H]3C4(C)C)c1)c1cc(-c3ccccn3)ncc12`, for which the growth inhibition is 45.4%. The result for `COC(=O)CC(NC(=O)OCc1ccccc1)C(=O)NCC(=O)NCC(=O)O` (centres undefined) reads 15.8%. Then `C=CCCc1cc(OC)ccc1C(=O)C(C)C`, with 4.3%. Then `CCOC(=O)Nc1cc(C(F)(F)F)ccc1F`, with -14.8%; and `c1csc(-c2nn3c(C45CC6CC(CC(C6)C4)C5)nnc3s2)c1`, with 10.9%. `Cc1c2ccn3c(=O)c4ccccc4cc3c2c(C)c2c1[nH]c1ccccc12`: the growth inhibition is 56.1%. The result for `O=C(O)c1cc(-c2ccccc2)nc2c(Cl)cc(Cl)cc12` reads -12.9%; that for `CCOC(=O)C(CN1CCN(CC(NC=O)(C(=O)OCC)C(=O)OCC)CC1)(NC=O)C(=O)OCC`, -17.1%; that for `COc1cc(C2c3cc4c(c(OC(=O)c5ccncc5)c3CC3COC(=O)C32)OCO4)cc(OC)c1OC` (centres undefined), 1.15%. For the compound `O=C(O)C1CCCCN1C(=O)c1ccccc1` (centres undefined), the growth inhibition is -26.6%. The result for `O=C1OC(c2cccc(Cl)c2)=N/C1=C\c1ccc(Cl)cc1` reads 20.4%; that for `CC1=C(C#N)C(C#N)(C#N)C(NN(C)C)C1` (centres undefined), 8.3%. The result for `S=C1c2cc(Cl)ccc2NC(=NC2CCCC2)C2CSCN12` (centres undefined) reads 7.65%; that for `CCCCCCCCO[Si](OCCCCCCCC)(OCCCCCCCC)OCCCCCCCC`, -24.6%; that for `C=CC(C)(CCC=C(C)C)OC(C)=O` (centres undefined), 27.6%.

In the case of `COc1cc(/C=C/c2cc(/C=C/c3ccc(O)c(OC)c3)c([N+](=O)[O-])cc2[N+](=O)[O-])ccc1O`, the growth inhibition was 66.3%.

These data come from PubChem BioAssay (NCI).
